Several values for one entry are separate records, joined by “and”; a condition that tells them apart may be missing. Identical values can stand only once. Some compounds were tested as several samples or in several runs, with calls that do not always agree. Activity calls are given as the source filed them. The calls were made as follows: active = hit-call score of the fitted dose curve at least 0.9, where 1 is the maximum; inactive = score below 0.9.
Columns and labels:
[1] = APR_HepG2_StressKinase_1hr: Apredica 1-hour HepG2 Assay for Stress Kinase (AID 2282906); settings: HepG2 stress kinase (phospho-c-Jun) imaging, actives raise or lower the signal
Outline: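 High-content imaging of phospho-c-Jun immunostaining (with Hoechst nuclear identification) after a 1 h exposure of HepG2 cells to 10 concentrations from 0.39 to 200 uM, final DMSO 0.5%. Fitted bidirectionally against DMSO.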

[2] = APR_HepG2_NuclearSize_24hr: Apredica 24-hour HepG2 Assay for Nuclear Size (AID 2282907); settings: high-content imaging, actives raise or lower the signal
Outline: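 Nuclear size is measured by fluorescence high-content imaging of Hoechst-labelled HepG2 nuclei after 24 hr of treatment (0.39–200 uM, 0.5% DMSO). Cells are fixed in 3.7% formaldehyde before staining, and DMSO serves as the baseline for bidirectional curve fitting.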

[3] = APR_HepG2_CellLoss_24hr: Apredica 24-hour HepG2 Assay for Cell Loss (AID 2282908); settings: high-content imaging;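 as to AC50: fit in both directions so a hit may be cell loss or gain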
Outline: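 Nuclear count serves as the viability measure: treated cells are fixed, permeabilized and labelled with Hoechst 33342, and six images per well are analysed to identify valid nuclei. Doses span 0.39–200 uM, and activity in either direction is scored against DMSO.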

[4] = APR_HepG2_MicrotubuleCSK_24hr: Apredica 24-hour HepG2 Assay for Microtubule CSK Stabilty (AID 2282909); settings: HepG2 microtubule cytoskeleton imaging, actives raise or lower the signal
Outline: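 Compounds were applied to HepG2 cells for 24 hours across 0.39–200 uM in duplicate, with final DMSO at 0.5% v/v. Fixed, permeabilized cells were labeled for alpha-tubulin and nuclei, and tubulin fluorescence was quantified by imaging, fitted bidirectionally against DMSO.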

[5] = APR_HepG2_MitoticArrest_24hr: Apredica 24-hour HepG2 Assay for Mitotic Arrest (AID 2282910); settings: high-content imaging, actives raise or lower the signal
Outline: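 High-content imaging of fixed HepG2 cells labeled with Hoechst 33342 and anti-phospho-histone H3, after 24 h treatment. Ten concentrations 0.39 to 200 uM in duplicate, final DMSO 0.5%; changes fitted both directions relative to DMSO.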

[6] = APR_HepG2_MitoMembPot_24hr: Apredica 24-hour HepG2 Assay for Mitochondrial Membrane Potential (AID 2282911); settings: imaging, actives raise or lower the signal
Outline: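 Mitochondrial membrane potential imaged via MitoTracker Red CMXRos (250 nM, 30 min pre-fixation) in fixed HepG2 cells with Hoechst nuclear identification. Ten concentrations 0.39–200 uM, 24 h treatment, 0.5% DMSO; CCCP as positive control.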

[7] = APR_HepG2_MitoMass_24hr: Apredica 24-hour HepG2 Assay for Mitochondrial Mass (AID 2282912); settings: high-content imaging, actives raise or lower the signal
Outline: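 After 24 hr of treatment at 0.39 to 200 uM, HepG2 cells take up 250 nM MitoTracker Red CMXRos for 30 min and are then fixed with 3.7% formaldehyde. Per-well images are quantified, and any change in either direction is scored against solvent.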

[8] = APR_HepG2_p53Act_24hr: Apredica 24-hour HepG2 Assay for p53 Activation (AID 2282913); settings: high-content imaging, actives raise or lower the signal;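 also: p53 protein immunofluorescence averaged per cell in HepG2 with Hoechst nuclei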
Outline: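 Fluorescence imaging of formaldehyde-fixed HepG2 cells labelled for p53 and with Hoechst, 24 h after dosing (0.39–200 uM, duplicate wells, 0.5% v/v DMSO). Signal fitted in both directions relative to DMSO.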

[9] = APR_HepG2_CellCycleArrest_72hr: Apredica 72-hour HepG2 Assay for Cell Cycle Arrest (AID 2282914); settings: high-content imaging, actives raise or lower the signal
Outline: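 Read-out: nuclear DNA content from Hoechst 33342 high-content imaging (20x, six fields/well) after 3.7% formaldehyde fixation, fitted bidirectionally against DMSO. Treatment was 72 h in HepG2, ten concentrations 0.39–200 uM, duplicate, 0.5% DMSO.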

[10] = APR_HepG2_P-H2AX_72hr: Apredica 72-hour HepG2 Assay for H2AX Phosphorylation (AID 2282916); settings: imaging, actives raise or lower the signal;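 also: phospho-histone H2A.x immunostain intensity per cell marking DNA damage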
Outline: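 Human hepatoma HepG2 cells are dosed across ten concentrations (0.39 to 200 uM, 0.5% v/v DMSO) and incubated 72 hr. Phospho-histone H2A.x is then detected by antibody staining alongside c-Jun and Hoechst, and quantified by automated fluorescence imaging.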

[11] = APR_HepG2_MitoMembPot_72hr: Apredica 72-hour HepG2 Assay for Mitochondrial Membrane Potential (AID 2282917); settings: imaging, actives raise or lower the signal
Outline: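 Membrane potential read by MitoTracker Red CMXRos (250 nM, 30 min, pre-fixation) fluorescence imaging of HepG2 after 72 hr exposure. Ten concentrations, 0.39–200 uM, duplicate wells, 0.5% DMSO; fitted in both directions against DMSO baseline.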

[12] = APR_HepG2_MitoticArrest_72hr: Apredica 72-hour HepG2 Assay for Mitotic Arrest (AID 2282918); settings: high-content imaging, actives raise or lower the signal
Outline: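 High-content imaging of fixed human HepG2 cells after 72 h compound exposure (0.39–200 uM, duplicates, 0.5% DMSO); mitotic arrest scored from phospho-histone H3 and nuclear Hoechst staining relative to DMSO.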

[13] = APR_HepG2_MicrotubuleCSK_72hr: Apredica 72-hour HepG2 Assay for Microtubule CSK Stabilty (AID 2282919); settings: HepG2 microtubule cytoskeleton, high-content imaging, actives raise or lower the signal
Outline: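 High-content imaging of alpha-tubulin staining in fixed HepG2 cells after 72 hr treatment with ten concentrations from 0.39 to 200 uM (0.5% DMSO). Fitting was bidirectional against DMSO; taxol served as positive control.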

[14] = APR_HepG2_P-H2AX_24hr: Apredica 24-hour HepG2 Assay for H2AX Phosphorylation (AID 2282920); settings: high-content imaging, actives raise or lower the signal
Outline: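 High-content imaging of phospho-histone H2A.x immunofluorescence, nuclei counterstained with Hoechst 33342, in fixed HepG2 cells. Compounds ran 0.39–200 uM in duplicate for 24 h, final DMSO 0.5%. Signal change fitted both directions against DMSO.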

[15] = APR_HepG2_StressKinase_24hr: Apredica 24-hour HepG2 Assay for Stress Kinase (AID 2282922); settings: HepG2 stress kinase (phospho-c-Jun) imaging, actives raise or lower the signal
Outline: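 High-content imaging of phospho-c-Jun immunofluorescence in fixed, permeabilized HepG2 cells after 24 h dosing. Ten concentrations, 0.39 to 200 uM, run in duplicate at 0.5% v/v DMSO; gain or loss of signal versus DMSO.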

[16] = APR_HepG2_MitoMass_72hr: Apredica 72-hour HepG2 Assay for Mitochondrial Mass (AID 2282924); settings: high-content imaging, actives raise or lower the signal;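 also: MitoTracker Red CMXRos stain intensity per cell imaged as mitochondrial mass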
Outline: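 Readout is imaged MitoTracker Red (250 nM, 30 min, pre-fixation) signal, fitted bidirectionally against DMSO baseline. Human HepG2 liver cells received compound 0.39–200 uM in duplicate for 72 hr, final DMSO 0.5%.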

[17] = APR_HepG2_CellCycleArrest_24hr: Apredica 24-hour HepG2 Assay for Cell Cycle Arrest (AID 2282905); settings: imaging, actives raise or lower the signal;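 also: cell cycle arrest scored as ratio of 2N to 4N nuclear DNA content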
Outline: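 Compounds (0.39 to 200 uM, final DMSO 0.5% v/v) are applied to HepG2 cells for 24 hours; cells are then fixed, permeabilized and nuclei labeled with Hoechst 33342. Automated imaging measures DNA content, and activity is fitted in both directions against DMSO.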

[18] = APR_HepG2_StressKinase_72hr: Apredica 72-hour HepG2 Assay for Stress Kinase (AID 2282921); settings: HepG2 stress kinase (phospho-c-Jun) imaging, actives raise or lower the signal
Outline: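 After a 72 h compound treatment spanning 0.39 to 200 uM, formaldehyde-fixed cells are labelled for phosphorylated c-Jun and nuclei, imaged by automated fluorescence microscopy, and activity is fitted in both directions relative to DMSO controls.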

[19] = APR_HepG2_p53Act_72hr: Apredica 72-hour HepG2 Assay for p53 Activation (AID 2282923); settings: high-content imaging, actives raise or lower the signal;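 also: average cellular p53 protein immunofluorescence intensity in HepG2 cells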
Outline: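 Imaging-based endpoint: after 72 hr compound exposure (up to 200 uM, 0.5% DMSO), fixed and permeabilized monolayers were labelled with anti-p53 antibody and imaged; signal change in either direction was fitted relative to DMSO controls.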

[20] = APR_HepG2_CellLoss_72hr: Apredica 72-hour HepG2 Assay for Cell Loss (AID 2282915); settings: high-content imaging
Outline: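 Cell number comes from Hoechst 33342-labelled nuclei, imaged at 20x after 3.7% formaldehyde fixation. Dosing was 0.39–200 uM, ten concentrations in duplicate, 0.5% DMSO final, for 72 h. Bidirectional fit relative to DMSO baseline.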

Measured: AC50

CCOC(=O)C(Cl)Cc1cc(-n2nc(C)n(C(F)F)c2=O)c(F)cc1Cl (stereo not drawn)
not listed: [17] | [18] | [19] | [20]
inactive: all other assays above

CCON=C(CC)C1=C(O)CC(c2c(C)cc(C)cc2C)CC1=O (stereo not drawn)
not listed: [9] | [18] | [19] | [20]
inactive: all other assays above

C=CCC1=C(C)[C@@H](OC(=O)[C@@H]2[C@@H](C=C(C)C)C2(C)C)CC1=O
active: [3] 99.2 µM | [4] 55.9 µM | [12] 67.4 µM | [13] 79.5 µM | [14] 118 µM
not listed: [19] | [20]
inactive: all other assays above

CS/C(C)=N/OC(=O)N(C)SN(C)C(=O)O/N=C(\C)SC
active: [3] 47.4 µM
not listed: [20]
inactive: all other assays above

C#CCOS(=O)OC1CCCCC1Oc1ccc(C(C)(C)C)cc1 (stereo not drawn)
active: [17] 3.03 µM | [3] 7.2 µM | [4] 38.4 µM | [6] 6.31 µM | [11] 3.43 µM | [13] 2.25 µM
not listed: [9] | [18] | [19] | [20]
inactive: all other assays above

COC(=O)N(OC)c1ccccc1COc1ccn(-c2ccc(Cl)cc2)n1
active: [3] 3.37 µM | [4] 6.07 µM | [6] 0.332 µM | [10] 25.5 µM | [11] 3.69 µM | [12] 39.9 µM | [13] 3.29 µM
not listed: [17] | [19] | [20]
inactive: all other assays above

C=CCC1=C(C)C(OC(=O)C2C(C=C(C)C)C2(C)C)CC1=O (stereo not drawn)
inactive: [17] | [1] | [2] | [4] | [5] | [6] | [7] | [8] | [10] | [11] | [12] | [13] | [14] | [15] | [16]
active: [2] 53.2 µM | [3] 55.8 µM [middle of 4 runs] | [4] 30.6 µM and 29.7 µM | [5] 35.4 µM and 43.3 µM and 46.9 µM | [6] 112 µM | [7] 29 µM and 48.5 µM and 56.1 µM | [8] 42 µM | [20] 57.1 µM [middle of 4 runs] | [10] 53.8 µM and 47.5 µM | [12] 43.6 µM and 50 µM and 46 µM | [14] 38.1 µM | [15] 32.4 µM | [16] 66.4 µM

CCNc1nc(Cl)nc(NC(C)C)n1
not listed: [17] | [18] | [19]
inactive: all other assays above

COc1cnc(OC)n2nc(NS(=O)(=O)c3c(OCC(F)F)cccc3C(F)(F)F)nc12
not listed: [9] | [18] | [19] | [20]
inactive: all other assays above

Cc1ccc(-c2c(Cl)nc(C#N)n2S(=O)(=O)N(C)C)cc1
active: [6] 78.1 µM | [10] 104 µM | [13] 65.3 µM
not listed: [9] | [18] | [20]
inactive: all other assays above

CC(C)Oc1cc(-n2nc(C(C)(C)C)oc2=O)c(Cl)cc1Cl
active: [3] 50.8 µM | [4] 46.4 µM | [20] 58.9 µM | [10] 82.2 µM | [12] 42.6 µM | [13] 52.6 µM
not listed: [18] | [19]
inactive: all other assays above
